Data taken from PubChem BioAssay (NCI).
Several values for one entry are separate records, joined by “and”; a condition that tells them apart may be missing. Equal entries are not always repeated. Compounds without any hit were thinned out: in the full panel of roughly 83,000, 20% have a hit.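 Compound tested at a single concentration for 48 hours in 96-well plates; a percent growth value below 10 was scored as active.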 Unmarked numbers belong to inactive results. Activity calls are given as the source filed them.

These compounds were tested on MDA-MB-468 breast (assay: NCI-60 one-dose screen, 48 h (100 = growth as untreated, 0 = no growth, -100 = all killed)). Conditions: 10 µM unless noted.
In the case of COC(=O)c1nc(N)nc(C(=O)OC)c1C(=O)c1ccc(F)cc1, the growth is reported as 101%. For O=C1NC(=O)C2C(=O)NC(=O)C1C21CCc2ccccc21 (stereo not given), the growth was 101%. For C=CCn1ccc(=O)nc1SC, the growth was 115%. Compound O=C1NC(=C(Cl)Cl)/C(=N\S(=O)(=O)NCc2ccccc2)N1 has a growth of 45.1%. N=C(N)/N=C(\CCc1nc2ccccc2[nH]1)c1nc2ccccc2[nH]1 was tested, and the growth was 109%. With CCn1ccnc1C(=O)/C=C/c1ccc(CC(=O)Nc2ccc(F)cc2)cc1 the growth was -13.8% (active). In the case of COc1ccccc1/C=C1\Oc2ccc(O)c(O)c2C1=O, the growth is reported as 101%. COc1cc2ncnc(Nc3ccc(S(=O)(=O)Nc4nccs4)cc3)c2cc1OCCCN1CCOCC1 gave a growth of 107%. COc1ccc(-c2c(-c3ccc(OC)c(O)c3)cnc3ncnn23)cc1 was tested, and the growth was 109%. With CC1=C(C)C(=O)C(Nc2cccc(C(=O)OC(C)(C)C)c2)=CC1=O the growth was 37.5%. COc1ccc(C(=O)/C=C/c2cccc([N+](=O)[O-])c2)c(OC)c1 was tested, and the growth was -3.24% (active). CCN(CC)CCN1C(=O)c2c(c(C)c3c(oc4ccc(OC)cc43)c2C)C1=O showed a growth of 101%. In the case of O=C1/C(=C/c2ccc([N+](=O)[O-])o2)Oc2ccc(Br)cc21, the growth is reported as 65.3%. In the case of Cc1ccc(-c2noc(C)n2)cc1, the growth is reported as 101%. With COc1nc(N)nc(-n2c(-c3ccc(C)cc3)nc3ccccc32)c1NCc1ccc(C)cc1 the growth was 98.6%. Work on CC[C@]12C=CCN3CC[C@@]4(c5ccc(OC)cc5N(C)[C@H]4[C@@](O)(C(=O)OC)[C@@H]1OC(=O)CCC(=O)O[C@H]1CC[C@H]4[C@@H]5CC[C@H]6CC(=O)CC[C@]6(C)[C@H]5CC[C@]14C)[C@@H]32 yielded a growth of 24.8%. For COc1cnc2c(c1)C(=O)c1c-2n(CCCN2CCCC2)c(=O)c2cc(Cl)ccc12, the growth was 50.4%. With CC(C)CCC[C@@H](C)[C@H]1CCC2C3=CCC4C(=O)C=CC(=O)C4C3CC[C@@]21C (stereo not given in full) the growth was 2.69% (active). O=[N+]([O-])c1ccc(Sc2ncccn2)c([N+](=O)[O-])c1 was tested, and the growth was 5.95% (active). In the case of Cc1cc2nc3c4cc(C#N)ccc4n(CCN(C)C)c3nc2cc1C, the growth is reported as -41.7% (active). COc1cc(Nc2ncc(F)c(Nc3ccc4c(n3)N(COP(=O)(O)O)C(=O)C(C)(C)O4)n2)cc(OC)c1OC was tested, and the growth was 6.8% (active). In the case of COc1ccccc1NC(=O)Cn1cc(CN2CCN(c3ccnc4cc(Cl)ccc34)CC2)nn1, the growth is reported as 80.8%. With COc1ccc(Nc2cc(C)nc(N3CCN(c4ccnc5cc(Cl)ccc45)CC3)n2)cc1 the growth was 21.7%. O=C1Nc2ccccc2/C1=N/N1C(=O)CN(CCCl)C1=O gave a growth of 107%. Nc1ncnc(Nc2ccc(C(F)(F)F)cc2)n1 gave a growth of 108%. COc1ccc(C2c3ccc4ccccc4c3Oc3ncnc(N)c32)cc1 (stereo not given) was tested, and the growth was 86.6%. CC(C)CC(=O)C(CCc1ccccn1)C(C)C (stereo not given) showed a growth of 109%. CCCCCCCC/C=C\CCCCCCCCOc1ccccc1CCOP(=O)(O)OCC[N+](C)(C)C gave a growth of 61.9%. For N=c1c(C(=O)OCc2ccccc2)ncc(CCl)n1O, the growth was 68.6%. O=C(CSc1nnc(-c2cc(-c3ccccc3)nc3ccccc23)o1)c1ccc(Br)cc1 was tested, and the growth was 103%. For Clc1ccc(SSc2ccc(Cl)cc2)cc1, the growth was 95.7% and 95.5%. O=C(CNC(=O)c1cccc2ccccc12)Nc1ccccc1Oc1ccc(O)cc1 showed a growth of 27.5% [5 µM]. For Cc1cc(N)cc(C)c1-c1c(Br)cc(N)cc1Br, the growth was -28% (active). For COc1ccc2[nH]c(=O)c(CN3CCN(c4nccc(-c5ccc(Cl)cc5)n4)CC3)cc2c1, the growth was 88.6%. Compound O=C(CSc1nc2ccccc2c(=O)n1-c1ccccc1)Nc1cccc(C(=O)/C=C/c2ccccc2Cl)c1 has a growth of 113%. With Nc1ncnc2c1c(-c1ccc(Oc3ccccc3)cc1)nn2CC1SSCC1O (stereo not given) the growth was -24.8% (active). In the case of O=c1cc(CNc2cc(F)cc(F)c2)c2ccc(I)cc2[nH]1, the growth is reported as 19%. With C[C@@H](NC(=O)c1ncnc(N)c1Cl)c1ncc(C(=O)Nc2cc(C(F)(F)F)c(Cl)cn2)s1 the growth was 92.6%. COc1cc(OC)cc(C2C(C#N)=C(N)Oc3c2ccc2ccc(O)cc32)c1 (stereo not given) was tested, and the growth was -16.6% (active). Cc1ccc(S(=O)(=O)Nc2ccc(Cl)cc2)cc1 gave a growth of 107%.
